Structures can show the parent of a compound that is named as a salt.
system: Danio rerio larvae (5 dpf); assay: optomotor response to red moving lines, difference vs DMSO (percentage points (treated minus DMSO)); higher = more of the behaviour than the DMSO vehicle control; conditions: 10 µM; exposure time: 3 h pre-incubation + 3 h imaging
Method: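 5-dpf wild-type zebrafish larvae were imaged in 96-well plates. They were treated with 190 Tocris FDA-approved drugs at 10 µM (1 µl/ml DMSO) for 3 h before and 3 h during imaging at 28.5 °C, 48 larvae per drug. Automated image analysis gave % time moving and optomotor responses. Values are drug group mean minus DMSO vehicle mean (n=844), in percentage points, for 10 behaviours.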

Compound	optomotor response to red moving lines
COc1cc([C@@H]2c3cc4c(cc3[C@@H](O[C@@H]3O[C@@H]5CO[C@@H](C)O[C@H]5[C@H](O)[C@H]3O)[C@H]3COC(=O)[C@H]23)OCO4)cc(OC)c1O [Etoposide]	2.25
CN(C)CCc1c[nH]c2ccc(Cn3cncn3)cc12 [Rizatriptan benzoate]	14.6
OCc1cc(C(O)CNCCCCCCOCCCCc2ccccc2)ccc1O (stereo not given) [Salmeterol xinafoate]	5
CC(=O)Oc1ccccc1C(=O)O [Aspirin]	7.38
CC(=O)Nc1ccc(O)cc1 [Acetaminophen]	-2.99
CC(c1cc2ccccc2s1)N(O)C(N)=O (stereo not given) [Zileuton]	-7.52
Cc1cccc(C)c1OCC(C)N (stereo not given) [Mexiletine hydrochloride]	3.43
CC(C)C(=O)Nc1ccc([N+](=O)[O-])c(C(F)(F)F)c1 [Flutamide]	-10.8
CN(CCOc1ccc(CC2SC(=O)NC2=O)cc1)c1ccccn1 (stereo not given) [Rosiglitazone]	-2.8
CCc1c2c(nc3ccc(OC(=O)N4CCC(N5CCCCC5)CC4)cc13)-c1cc3c(c(=O)n1C2)COC(=O)[C@]3(O)CC	-8.71
CN1CCN2c3ncccc3Cc3ccccc3C2C1 (stereo not given) [Mirtazapine]	-3.88
Cc1ccc(NC(=O)c2ccc(CN3CCN(C)CC3)cc2)cc1Nc1nccc(-c2cccnc2)n1 [Imatinib mesylate]	-3.1
CC(C)(C)NC(=O)[C@@H]1C[C@@H]2CCCC[C@@H]2CN1C[C@@H](O)[C@H](Cc1ccccc1)NC(=O)[C@H](CC(N)=O)NC(=O)c1ccc2ccccc2n1 [Saquinavir mesylate]	-16.6
Cn1nnc2c(C(N)=O)ncn2c1=O [Temozolomide]	2.24
CC#C[C@]1(O)CC[C@H]2[C@@H]3CCC4=CC(=O)CCC4=C3[C@@H](c3ccc(N(C)C)cc3)C[C@@]21C [Mifepristone]	3.5
CC(=O)Oc1cc2c(s1)CCN(C(C(=O)C1CC1)c1ccccc1F)C2 (stereo not given) [Prasugrel]	5.97
CN1CC2c3ccccc3Oc3ccc(Cl)cc3C2C1 (stereo not given) [Asenapine maleate]	-5.48
Nc1nc(Cl)nc2c1ncn2[C@@H]1O[C@H](CO)[C@@H](O)[C@@H]1F [Clofarabine]	1.11
COC(c1ccccc1)(c1ccccc1)[C@H](Oc1nc(C)cc(C)n1)C(=O)O [Ambrisentan]	-4.02
CC[C@H]1OC(=O)[C@H](C)[C@@H](O[C@H]2C[C@@](C)(OC)[C@@H](O)[C@H](C)O2)[C@H](C)[C@@H](O[C@@H]2O[C@H](C)C[C@H](N(C)C)[C@H]2O)[C@](C)(O)C[C@@H](C)CN(C)[C@H](C)[C@@H](O)[C@]1(C)O [Azithromycin]	-11.1

Compound	optomotor response to red moving lines
OC(CNCC(O)C1CCc2cc(F)ccc2O1)C1CCc2cc(F)ccc2O1 (stereo not given) [Nebivolol hydrochloride]	-16.2
NS(=O)(=O)c1cc2c(cc1Cl)NC(C1CC3C=CC1C3)NS2(=O)=O (stereo not given) [Cyclothiazide]	-6.66
Cc1nnc(C(C)C)n1C1C[C@H]2CC[C@@H](C1)N2CC[C@H](NC(=O)C1CCC(F)(F)CC1)c1ccccc1 (stereo in doubt) [Maraviroc]	-6.34
O=c1n(CCCN2CCN(c3cccc(Cl)c3)CC2)nc2ccccn12 [Trazodone hydrochloride]	14.6
CCC(=O)O[C@]1(C(=O)SCF)[C@H](C)C[C@H]2[C@@H]3C[C@H](F)C4=CC(=O)C=C[C@]4(C)[C@@]3(F)[C@@H](O)C[C@@]21C [Fluticasone propionate]	-12.2
CC(C)c1nc(CN(C)C(=O)N[C@H](C(=O)N[C@@H](Cc2ccccc2)C[C@H](O)[C@H](Cc2ccccc2)NC(=O)OCc2cncs2)C(C)C)cs1 [Ritonavir]	-2.77
CN1CCC[C@@H]1Cc1c[nH]c2ccc(CCS(=O)(=O)c3ccccc3)cc12 [Eletriptan hydrobromide]	4.39
O=C(NCC1CCCCN1)c1cc(OCC(F)(F)F)ccc1OCC(F)(F)F (stereo not given) [Flecainide acetate]	-9.35
COCCCOc1cc(C[C@@H](C[C@H](N)[C@@H](O)C[C@H](C(=O)NCC(C)(C)C(N)=O)C(C)C)C(C)C)ccc1OC [Aliskiren hemifumarate]	0.559
CNC(=O)c1cc(Oc2ccc(NC(=O)Nc3ccc(Cl)c(C(F)(F)F)c3)cc2)ccn1 [Sorafenib]	-10.7
COc1c(C)c2c(c(O)c1C/C=C(\C)CCC(=O)OCCN1CCOCC1)C(=O)OC2 [Mycophenolate mofetil]	12.2
C=C1[C@H](CO)[C@@H](O)C[C@@H]1n1cnc2c(=O)[nH]c(N)nc21 [Entecavir]	1.68
CCOc1cc(CC(=O)N[C@@H](CC(C)C)c2ccccc2N2CCCCC2)ccc1C(=O)O [Repaglinide]	3.38
CCCc1nn(C)c2c(=O)[nH]c(-c3cc(S(=O)(=O)N4CCN(C)CC4)ccc3OCC)nc12 [Sildenafil citrate]	-6
OCCOCCN1CCN(C2=Nc3ccccc3Sc3ccccc32)CC1 [Quetiapine hemifumarate]	6.92
O=C(Nc1c(Cl)cncc1Cl)c1ccc(OC(F)F)c(OCC2CC2)c1 [Roflumilast]	0.247
Cc1cc(C2CCCCC2)n(O)c(=O)c1 [Ciclopirox]	-5.18
CCOC(=O)C1=C(COCCN)NC(C)=C(C(=O)OC)C1c1ccccc1Cl (stereo not given) [Amlodipine besylate]	-1.08
CCOC(=O)[C@H](CCc1ccccc1)N[C@H]1CCc2ccccc2N(CC(=O)O)C1=O [Benazepril hydrochloride]	13
C[C@@H](O[C@H]1OCCN(Cc2n[nH]c(=O)[nH]2)[C@H]1c1ccc(F)cc1)c1cc(C(F)(F)F)cc(C(F)(F)F)c1 [Aprepitant]	-4.19

Reference: the supplement of paper PMC9023506
